PubChem BioAssay (EPA / NIEHS)
The source made the active and inactive calls. How the source made its calls: active means hit-call score of the fitted dose curve at least 0.9, where 1 is the maximum; inactive means score below 0.9.

Assay: ATG_GLI_CIS: Attagene CIS-FACTORIAL HepG2 Assay for human Zinc Finger Protein GLI1 (AID 2282945)
Settings: HepG2, Attagene cis-factorial reporter mRNA, GLI element; actives raise or lower the signal
Procedure, shortened: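 Bidirectional curve fits relative to DMSO, using reporter mRNA levels from RT-PCR plus capillary electrophoresis. Cells were HepG2 transiently carrying cis-regulated reporter constructs, harvested 24 h after dosing.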

| Compound | outcome |
| --- | --- |
| NC(N)=NC(N)=NCCc1ccccc1 | inactive |
| CN1CCc2cccc3c2[C@H]1Cc1ccc(O)c(O)c1-3 | inactive |
| CCC(=O)OC/C=C(\C)CCC=C(C)C | inactive |
| C/C=C(\C)C(=O)OC/C=C(\C)CCC=C(C)C | inactive |
| S=c1[nH][nH]c(=S)s1 | inactive |
| O=C1OC2(c3ccc(O)cc3Oc3cc(O)ccc32)c2ccccc21 | inactive |
| CC(C)Cc1ccc(C(C)C(=O)O)cc1 (stereo not drawn) | inactive |
| NC(=O)c1cnccn1 | inactive |
| CC1=CC(C)C(C=O)C(C)C1 (stereo not drawn) (tested in a mixture with another compound) | inactive |
| CC(C)(C)C1CCC(O)CC1 (stereo not drawn) | inactive |
| CCCCOC(=O)C(C)OC(=O)CCC (stereo not drawn) | inactive |
| O=C(O)c1ccc(C(=O)O)c(C(=O)O)c1 | inactive |
| CC(CCO)CC(C)(C)C (stereo not drawn) | inactive |
| O=S(=O)(O)CCCN1CCOCC1 | inactive |
| CCO[Si](CCC#N)(OCC)OCC | inactive |
| C=C(C)C(=O)OCCC(C)OC(=O)C(=C)C (stereo not drawn) | inactive |
| CC(=O)N(C)C | inactive |

| Compound | outcome |
| --- | --- |
| O=c1cc(-c2ccc(O)cc2)oc2cc(O)cc(O)c12 | inactive |
| CC1=CC(O)CC(C)(C)C1 (stereo not drawn) | inactive |
| CCC(=O)OCC=Cc1ccccc1 | inactive |
| CCCCC1CCCCC(=O)O1 (stereo not drawn) | inactive |
| CCCCCCCCCO | inactive |
| CC(C)(O)CCc1ccccc1 | inactive |
| CN(C)CCC=C1c2ccccc2CCc2ccccc21 | inactive |
| CCOC(=O)COC(=O)c1ccccc1C(=O)OCC | inactive |
| O=C(O)CS | inactive |
| CC(C)(CO)CO | inactive |
| CCCCOCCOCCO | inactive |
| Brc1cc(Br)cc(Br)c1 | inactive |
| CC(C)Cc1ccccc1 | inactive |
| COc1ccc(OC)cc1 | inactive |
| Nc1ccc(O)c(N)c1 | inactive |
| CCCC1CCC(=O)CC1 | inactive |
| N=C1N=C(N)c2ccccc21 | inactive |

Assay: ATG_GRE_CIS: Attagene CIS-FACTORIAL HepG2 Assay for human Glucocorticoid Response Elements (GRE) (AID 2282947)
Settings: HepG2 GRE cis-reporter, Attagene multiplex mRNA; actives raise or lower the signal
Procedure, shortened: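 Assay uses human hepatoma HepG2 cells transfected with cis-promoter reporter units, exposed 24 h. mRNA from reporters detected by RT-PCR plus capillary electrophoresis; DMSO serves as negative control and baseline.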

| Compound | outcome |
| --- | --- |
| NC(N)=NC(N)=NCCc1ccccc1 | inactive |
| CN1CCc2cccc3c2[C@H]1Cc1ccc(O)c(O)c1-3 | inactive |
| CCC(=O)OC/C=C(\C)CCC=C(C)C | inactive |
| C/C=C(\C)C(=O)OC/C=C(\C)CCC=C(C)C | inactive |
| S=c1[nH][nH]c(=S)s1 | inactive |
| O=C1OC2(c3ccc(O)cc3Oc3cc(O)ccc32)c2ccccc21 | inactive |
| CC(C)Cc1ccc(C(C)C(=O)O)cc1 (stereo not drawn) | inactive |
| NC(=O)c1cnccn1 | inactive |
| CC1=CC(C)C(C=O)C(C)C1 (stereo not drawn) (tested in a mixture with another compound) | inactive |
| CC(C)(C)C1CCC(O)CC1 (stereo not drawn) | inactive |
| CCCCOC(=O)C(C)OC(=O)CCC (stereo not drawn) | inactive |
| O=C(O)c1ccc(C(=O)O)c(C(=O)O)c1 | inactive |
| CC(CCO)CC(C)(C)C (stereo not drawn) | inactive |
| O=S(=O)(O)CCCN1CCOCC1 | inactive |
| CCO[Si](CCC#N)(OCC)OCC | inactive |
| C=C(C)C(=O)OCCC(C)OC(=O)C(=C)C (stereo not drawn) | inactive |
| CC(=O)N(C)C | inactive |

| Compound | outcome |
| --- | --- |
| O=c1cc(-c2ccc(O)cc2)oc2cc(O)cc(O)c12 | inactive |
| CC1=CC(O)CC(C)(C)C1 (stereo not drawn) | inactive |
| CCC(=O)OCC=Cc1ccccc1 | inactive |
| CCCCC1CCCCC(=O)O1 (stereo not drawn) | inactive |
| CCCCCCCCCO | inactive |
| CC(C)(O)CCc1ccccc1 | inactive |
| CN(C)CCC=C1c2ccccc2CCc2ccccc21 | inactive |
| CCOC(=O)COC(=O)c1ccccc1C(=O)OCC | inactive |
| O=C(O)CS | inactive |
| CC(C)(CO)CO | inactive |
| CCCCOCCOCCO | inactive |
| Brc1cc(Br)cc(Br)c1 | inactive |
| CC(C)Cc1ccccc1 | inactive |
| COc1ccc(OC)cc1 | inactive |
| Nc1ccc(O)c(N)c1 | inactive |
| CCCC1CCC(=O)CC1 | inactive |
| N=C1N=C(N)c2ccccc21 | inactive |
